High-throughput results: PubChem BioAssay, National Center for Advancing Translational Sciences (NCATS)
The sample as a whole holds a higher share of hits than the screen did.
Pf Dd2 inh: blocks in vitro growth of P. falciparum Dd2. AID 1347417. hit rate 4.3% among 120,000. P. falciparum Dd2 growth, SYBR Green, 72 h. Potency, µM (series often up to 28.9 µM), for inactives: top-dose activity, negative = inhibition, actives largely listed as inhibitors; active means well fitted inhibition curve with a large enough effect;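 further: plate controls were DMSO vehicle for no effect and reference drug for full effect; nearly all actives have a fitted effect of over 65% in size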
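Infected erythrocytes (Dd2, 0.3% parasitemia, 2.5% hematocrit final) are added to compound in RPMI-1640/Albumax II medium, grown 72 h at 37C in low oxygen, then lysed with saponin/Triton-X containing SYBR Green and read by fluorescence.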
An asterisk follows results filed as active; i = inactive; [ ] = remark or other dose. Potency means the concentration at half of the fitted maximal effect.

SMILES | Pf Dd2 inh
O=C1Nc2ccccc2OCC12CCN([S+](=O)([O-])c1cccc(C(F)(F)F)c1)CC2 | 12%
CN1CCCCC(CC(=O)Nc2ccc(F)c(F)c2)C1=O (configuration not stated) | 6%
COc1cc(CNCc2cnn(C)c2C)ccc1OCC(O)CN1CCSCC1 (configuration not stated) | -12%
CC(=O)N1CCC(OCCOc2ccccc2)CC1 | 94%
Cc1ccc2[nH]c(=O)c(CCC(=O)NC3CCN(Cc4ccccc4)CC3)cc2c1 | 7.1µM*
CCc1ccccc1NC(=O)CCn1nc(C)c2c(C)n(-c3ccccc3)nc2c1=O | -24%
Cc1ccc(C(=O)N2CCCC(n3cc(-c4nc(C5CC5)no4)nn3)C2)s1 (configuration not stated) | -7%
Cc1ccc(-c2nc3c(c(SCc4ccc(Br)cc4)n2)Cc2c(CO)cnc(C)c2O3)cc1 | -1%
CC1=C[C@@H](CNS(C)(=O)=O)[C@H](C(C)C)C[C@H]1Cc1nnc(-c2cncn2C)o1 | i
Cc1cc(C)c(Cn2c(=O)n(Cc3ccccc3)c(=O)c3c(C)c(C)sc32)c(C)c1 | 65%
Cc1nn(-c2cccc(Br)c2)c(C)c1[C@@H]1C=C[C@@H](NS(C)(=O)=O)C1 | -3%[44.1 µM]
COC(=O)[C@H](CC1CCCCC1)NC(=O)[C@H]1CN(C(=O)c2cccc(F)c2)CCN1C(C)=O | -16%
CC(C)CNC(=O)C1Cn2cccc2C(=O)N1Cc1cccnc1 (configuration not stated) | 7.9µM*
COc1ccc(-c2cc(N3CCCC(NC(=O)c4cccc(N(C)C)c4)C3)n[nH]2)cc1 (configuration not stated) | i
CCOc1ccc(N(CC)C(=O)c2nn(-c3ccc(OC)cc3)c(=O)c3c2c2ccccc2n3C)cc1 | 4µM*
Cc1noc2c(NC3CCC(O)CC3)cc(-c3cccnc3)nc12 (configuration not stated) | i
O=C(CSc1nc2c([nH]c3ccccc32)c(=O)n1-c1ccc(Cl)cc1)N1CCc2ccccc21 | 61%
CN(CC(=O)O)c1ncc(CN2CCCC(c3cccc(C(=O)O)c3)C2)cn1 (configuration not stated) | -10%
COc1ccc(C(=O)NC[C@@H]2C=C(C)[C@H](CC(=O)N3CCN(C(C)=O)CC3)C[C@H]2C(C)C)cc1 | -17%
CCOC(=O)C[C@@H]1C[C@@H](C(C)C)[C@H](CNC(=O)c2ccncc2)C=C1C | i
CCOc1cccc(CN2CCC3(CC2)CC(O)CCO3)c1 (configuration not stated) | -25%
O=C1CCN(S(=O)(=O)c2ccccc2)CCCC(C(=O)NCCN2CCCC2)CCN1 (configuration not stated) | 22%
COc1ccc(NC(=O)N2CC(c3noc(-c4ccccc4)n3)C2)c(C)c1 | -5%
COc1ccccc1C(=O)N1CC(c2nnc(-c3ccncc3)o2)C2(CCOCC2)C1 (configuration not stated) | 6%
O=C(NCc1ccc(F)cc1)c1cc(C2CC2)nc2onc(C3CCNCC3)c12 | 10µM*
SMILES | Pf Dd2 inh
CCOC(=O)C1CCN(C(=O)Cc2ccc(N(Cc3ccccc3)C(=O)c3ccco3)cc2)CC1 | 1.4µM*
COc1ccc(C(=O)NC2CC2)c(OC2CCN(Cc3cccc(SC)c3)CC2)c1 | -15%
C=CCOC(=O)C1=C(C)N=C2SC=C(CC(=O)NCc3ccco3)N2C1c1cccc(C)c1 (configuration not stated) | -3%
COc1ccc(-n2nc(C(=O)N3CCN(c4cccc(C)c4)C(C)C3)c3c4ccccc4n(C)c3c2=O)cc1 (configuration not stated) | 11µM*
O=C(Cn1ncc2c3ccccc3n(Cc3ccc(Cl)cc3)c2c1=O)NCc1ccccn1 | -22%
O=C(NCC(c1cccnc1)N1CCOCC1)C(=O)Nc1cccc(Cl)c1 (configuration not stated) | -15%
CCOC(=O)N1CCc2c(sc(NCc3cccc(F)c3)c2C(=O)Nc2ccc(OCC)cc2)C1 | 13µM*
CN(C)c1nc2c(c(=O)[nH]1)CCN(Cc1ccc(F)c(Cl)c1)CC2 | -1%[5.79 µM]
Cc1ccc(-c2nnc(SCCOc3ccccc3)o2)cc1 | 6%
COc1cc(C(=O)Nc2ccc3c(c2)N(C2CCCC2)C(=O)c2ccccc2S3)cc(OC)c1OC | 8.9µM*
Cc1nc(CC2CCN(Cc3cc4n(n3)CCNC4)CC2)no1 | -5%
C[S+](=O)([O-])N1Cc2ccccc2OC2(CCN(C(=O)c3cccc4[nH]ccc34)CC2)C1 | -29%
CCC1Oc2ccc(NC(=O)Cc3cccc(OC)c3)cc2CN(Cc2ccc3c(c2)OCO3)C1=O (configuration not stated) | i
CC(C)(C)OC(=O)N1CCC(c2c(C(=O)N3CCN(c4ccc(Cl)cc4)CC3)cnn2-c2ccc(F)cc2F)CC1 | 11µM*
O=S(=O)(c1ccc(Cl)cc1)N1CCOC[C@H](Oc2ccc(C(F)(F)F)cc2)C1 | -13%
COc1ccc(-c2noc(-c3ncn4c3COC(c3ccc(F)cc3)C4)n2)cc1OC (configuration not stated) | 8.9µM*
O=C(C[C@@H]1O[C@H](CNC(=O)Nc2cccc(F)c2)[C@@H](O)[C@H]1O)NCCN1CCOCC1 | 16%
Cn1cnc(C(=O)N2CCCN(S(=O)(=O)c3ccccc3)CCC(=O)NCC2)c1 | -6%
COc1ccccc1NC(=O)c1ccccc1NC(=O)c1ccccc1 | -1%
COCCNC(=O)CCC[C@@H]1[C@H]2CCCN3CCC[C@@H](CN1C)[C@@H]23 | 5%
Cc1cc(C)cc(C(=O)Nc2cccc(-c3nnc4n3CCCC4)c2)c1 | 3.2µM*
Cc1ccc(C(=O)N2CCC(n3cc(-c4nc(-c5ccccc5)no4)nn3)C2)cc1C (configuration not stated) | -10%
Cc1n[nH]c(C)c1C(N)C(=O)NCCc1cccc(C(F)(F)F)c1 (configuration not stated) | -22%
COC(=O)CC1c2cc(OC)c(OC)cc2CCN1C(=O)Nc1ccc(C)cc1Cl (configuration not stated) | i
O=C(NC1CCCC1)c1ccc2c(c1)N(Cc1ccc(F)cc1)C(=O)c1ccccc1S2 | i
SMILES | Pf Dd2 inh
COc1ccccc1C(=O)N1CCC2(CC1)CC(c1cccnc1)=NO2 | i
CNC(=O)[C@@H]1CN(C(=O)CCc2c[nH]c3ccccc23)C[C@H]1CO | -1%
CCOc1ccc(C2c3c(-c4ccccc4O)n[nH]c3C(=O)N2Cc2cccnc2)cc1OC (configuration not stated) | i
O=S(=O)(c1ccccc1)N1CCC(Cc2nncn2-c2ccccc2)C1 (configuration not stated) | i
COc1ccccc1CC(=O)N1CCCc2ncc(C(=O)N3CCCC[C@@H]3Cc3ccccc3)cc21 | 7.9µM*
CC(C)C[C@@H]1N[C@H](C(=O)O)Cc2cn(Cc3nccn3C)c3cccc1c23 | i
Cc1ccc(/C=C/c2onc(C)c2S(=O)(=O)N2CCC(C(=O)Nc3cc(F)ccc3F)CC2)cc1 | -1%
CC(C)n1cnnc1CNC(=O)[C@H]1CNC[C@H](C(=O)N2CCOCC2)C1 | -16%
CN1CCC(NC[C@H]2COCc3nc4cccnc4n32)CC1 | -13%[44.1 µM]
COc1ccccc1-c1cc(C(=O)NC(C)C)c2cnn(C)c2n1 | -17%
CN(CC1CCOC1)C(=O)Nc1cc(F)cc(F)c1 (configuration not stated) | -10%
COc1ccc(CCNC(=O)C2CC(=O)N(CCc3ccccc3)C2)cc1OC (configuration not stated) | 70%
CCn1nc(C)c(C(=O)N2CCC(=O)N(CC3CC3)C(C(C)C)C2)c1C (configuration not stated) | -10%
Cc1noc([C@@H]2CC(F)(F)CN2C(=O)c2cc(C)[nH]n2)n1 | 27%
Cc1ccc2nc(Cl)c3cc(C(=O)N4CCCCC4)sc3c2c1 | -26%
CC(=O)NC1(C)CCCN(Cc2cccc(-c3ccccc3)c2)C1 (configuration not stated) | 8.9µM*
COc1ccc2[nH]c3c(c2c1)CCNC31CCN(C(=O)c2cn(C)cn2)CC1 | i
COc1ccc(C2Cn3nnc(C(=O)N4CCC(C(=O)NC5CCCCC5)CC4)c3CO2)cc1 (configuration not stated) | 26%
